# Test results published in PubChem BioAssay.
# The source made the active and inactive calls. Unless noted, how the calls were made is not given here.
# Tests used:
# [1] = resazurin metabolic signal in HepG2 cells – cell-based, resazurin fluorescence, 24 h, PK04 Diversity Set, profiling panel (AID 1172); conditions: HepG2 viability, higher = more signal
# [2] = budding yeast growth changes without added modifier – OD600, strain BY4716, 24 h, basal condition, primary screen (AID 1173); conditions: S. cerevisiae BY4716 growth, OD600, 24 h; higher = more signal, called active from +8 up or from −8 down
# [3] = viability profiling in MM1S myeloma cells – cell-based, resazurin fluorescence, basal, 24 h, PK04 Diversity Set, profiling panel (AID 1174); conditions: higher = more signal, called active from +8 up or from −8 down;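 further: MM1S multiple myeloma cell line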
# [4] = target: Dihydroorotate dehydrogenase (quinone), mitochondrial (Plasmodium falciparum (isolate 3D7)) (UniProt Q08210); assay: inhibition of P. falciparum DHODH – biochemical, C-terminal His tag, absorbance 600 nm, primary screen (AID 1175); conditions: PfDHODH enzyme, DCIP absorbance 600 nm; higher = more signal, called active from +8 up or from −8 down;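 further: recombinant parasite enzyme with a five histidine tag at its C terminus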
# Chain of Dihydroorotate dehydrogenase (quinone), mitochondrial (Plasmodium falciparum (isolate 3D7)) (Q08210 whole entry, looked up): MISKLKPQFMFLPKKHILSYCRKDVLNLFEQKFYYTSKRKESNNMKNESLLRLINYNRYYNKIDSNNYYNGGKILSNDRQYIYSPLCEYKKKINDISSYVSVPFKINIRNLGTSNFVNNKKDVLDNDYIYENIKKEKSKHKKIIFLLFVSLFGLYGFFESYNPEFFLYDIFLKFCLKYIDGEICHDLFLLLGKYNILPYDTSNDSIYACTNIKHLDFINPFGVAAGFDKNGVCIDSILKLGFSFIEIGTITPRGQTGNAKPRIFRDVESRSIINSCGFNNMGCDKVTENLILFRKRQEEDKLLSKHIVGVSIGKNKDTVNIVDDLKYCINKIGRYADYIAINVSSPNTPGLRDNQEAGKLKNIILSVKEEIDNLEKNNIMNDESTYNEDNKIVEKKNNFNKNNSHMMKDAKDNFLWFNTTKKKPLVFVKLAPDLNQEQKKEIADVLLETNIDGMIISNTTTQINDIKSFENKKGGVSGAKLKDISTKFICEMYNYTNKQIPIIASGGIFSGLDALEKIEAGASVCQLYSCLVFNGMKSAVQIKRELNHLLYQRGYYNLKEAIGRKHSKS
# [5] = inhibition of PAO1 biofilm formation – strain PAO1, LB-PBS medium, absorbance 600 nm, primary screen (AID 1176); conditions: P. aeruginosa PAO1 growth/biofilm, A600, 12 h; higher = more signal
# [6] = growth modulation of vineyard yeast isolate – strain RM11-1a, OD600, basal, 24 h, primary screen (AID 1177);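 further: cultures grown under basal conditions with no added stressor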; conditions: S. cerevisiae RM11-1a growth, OD600, 24 h; higher = more signal, called active from +8 up or from −8 down
# [7] = growth of efflux-deficient E. coli DRC39 – strain DRC39, OD650, 24 h, E. coli filamentation inducers, primary screen (AID 1178);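 further: growth measured as culture turbidity by optical density at 650 nm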; conditions: E. coli DRC39 acrAB, higher = more signal, called active from +8 up or from −8 down
# [8] = growth of efflux-deficient E. coli DRC39 – strain DRC39, OD650, 48 h, E. coli filamentation inducers, primary screen (AID 1179);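 further: screen aims at cell division blockers that make cells filament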; conditions: E. coli DRC39 delta-acrAB growth, higher = more signal, called active from +8 up or from −8 down
# [9] = viability profiling in RPMI8226 myeloma cells – cell-based, resazurin fluorescence, basal, 24 h, PK04 Diversity Set, profiling panel (AID 1180); conditions: higher = more signal;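 further: RPMI8826 multiple myeloma cell line at 5000 cells per well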
# [10] = target: E3 ubiquitin-protein ligase XIAP (Homo sapiens) (UniProt P98170); assay: small molecules binding XIAP protein – biophysical, small-molecule microarray, fluorescence 635 nm, primary screen (AID 1181); conditions: higher = more signal;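 further: score merges 667 nm emission and signal to noise over triplicate slides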
# Chain of E3 ubiquitin-protein ligase XIAP (Homo sapiens) (P98170 whole entry, looked up, the tested form may be a part): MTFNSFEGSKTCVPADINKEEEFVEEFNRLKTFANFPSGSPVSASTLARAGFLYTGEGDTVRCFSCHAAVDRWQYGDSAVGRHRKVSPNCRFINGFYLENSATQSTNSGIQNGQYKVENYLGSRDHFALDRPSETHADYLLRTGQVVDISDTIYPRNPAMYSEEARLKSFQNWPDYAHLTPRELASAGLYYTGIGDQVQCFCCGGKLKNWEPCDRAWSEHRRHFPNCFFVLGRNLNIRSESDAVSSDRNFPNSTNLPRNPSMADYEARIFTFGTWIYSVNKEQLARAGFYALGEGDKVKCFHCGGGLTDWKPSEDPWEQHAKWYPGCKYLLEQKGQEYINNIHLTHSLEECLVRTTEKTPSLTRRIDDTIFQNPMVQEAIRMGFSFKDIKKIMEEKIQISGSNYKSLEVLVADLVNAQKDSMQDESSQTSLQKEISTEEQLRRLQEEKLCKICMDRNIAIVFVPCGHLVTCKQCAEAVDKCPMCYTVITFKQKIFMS
# [11] = system: XIP peptide (Xip251-270) binding; assay: XIP fragment 251-270 binding compounds – biochemical, small-molecule microarray, fluorescence 635/667 nm, 0.1 µg/mL protein, primary screen (AID 1182); conditions: fluorescent protein binding, 635 nm, higher = more signal, called active from +8 up or from −8 down
# XIP peptide (Xip251-270) = assay: compounds binding XIP fragment 251-270 – biochemical, small-molecule microarray, fluorescence 635/667 nm, 0.5 µg/mL protein, primary screen (AID 1183); conditions: fluorescence 635 nm, higher = more signal
# [12] = blood-stage malaria parasite viability loss – strain 3D7, DAPI fluorescence, 100 nL, primary screen (AID 1184);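 further: parasites grown inside human red blood cells in medium with human serum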; conditions: P. falciparum 3D7 growth, 3 d, higher = more signal
# [13] = target: Homeobox protein Hox-A13 (Mus musculus) (UniProt Q62424); assay: disruptors of Hoxa13 oligonucleotide interaction – biochemical, fluorescence polarization, labeled oligonucleotide, primary screen (AID 1185); conditions: Hoxa13:DNA binding, 15 min, higher = more signal, called active from +8 up or from −8 down
# Chain of Homeobox protein Hox-A13 (Mus musculus) (Q62424 whole entry, looked up): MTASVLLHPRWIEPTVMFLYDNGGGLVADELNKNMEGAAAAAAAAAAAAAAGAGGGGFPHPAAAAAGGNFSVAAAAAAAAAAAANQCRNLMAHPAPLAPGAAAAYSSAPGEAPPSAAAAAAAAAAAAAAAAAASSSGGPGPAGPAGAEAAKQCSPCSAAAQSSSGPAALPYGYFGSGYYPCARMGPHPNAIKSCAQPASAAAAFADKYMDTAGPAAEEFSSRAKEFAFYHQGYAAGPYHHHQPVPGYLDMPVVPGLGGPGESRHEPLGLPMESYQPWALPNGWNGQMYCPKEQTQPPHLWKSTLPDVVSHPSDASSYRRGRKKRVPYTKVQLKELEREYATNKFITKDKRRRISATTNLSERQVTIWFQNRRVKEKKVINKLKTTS
# [14] = blockers of DNA damage checkpoint Chk1 activation – imaging, HeLa, hydroxyurea, phospho-Chk1 antibody, percent positive cells, primary screen (AID 1186); conditions: hydroxyurea-induced phospho-Chk1 immunofluorescence imaging, higher = more signal
# [15] = blockers of DNA damage checkpoint Chk1 activation – imaging, HeLa, hydroxyurea, phospho-Chk1 nuclear intensity, primary screen (AID 1187); conditions: hydroxyurea-induced phospho-Chk1 immunofluorescence imaging, higher = more signal
SMILES,z-score [1],z-score [2],z-score [3],composite z-score [4],z-score [5],z-score [6],z-score [7],z-score [8],z-score [9],composite z-score [10],composite z-score [11],composite z-score (XIP peptide (Xip251-270)),z-score [12],z-score [13],z-score [14],z-score [15]
COCCOC(=O)N1C(=O)[C@@]2(c3cc(C#CC4=CCCCC4)ccc31)[C@H](C(=O)NC[C@H](O)c1ccccc1)[C@H]1C(=O)O[C@H](c3ccccc3)[C@H](c3ccccc3)N1[C@@H]2c1ccc(O)cc1,-0.789,-0.571 (inactive),-0.925 (inactive),0.409 (inactive),1.01 (inactive),1.55 (inactive),-0.237 (inactive),0.174 (inactive),-1.73,-0.02,0.304 (inactive),0.744,-1.39,-0.485 (inactive),0.279 (inactive),0.475 (inactive)
CCOC(=O)[C@H]1C[C@H]2O[C@@]23C[C@H]1C(=O)N1CCCC1[C@@H]3O[Si](C)(C)C(C)(C)C (stereo not given in full),-0.332,-4.67 (inactive),-0.88 (inactive),-0.17 (inactive),0.367 (inactive),-0.521 (inactive),-0.205 (inactive),-0.595 (inactive),0.0096,-0.083,-0.0593 (inactive),-0.829,-0.329,-5.3 (inactive),-0.0084 (inactive),-0.115 (inactive)
O=C1OCCC=C[C@H]2OC34C=CCN(Cc5ccccc5)C(=O)[C@H]3N(CCCO)C(=O)[C@@H]4C12 (stereo not given in full),0.35,-0.625 (inactive),1.33 (inactive),-1.01 (inactive),0.152 (inactive),-0.0921 (inactive),-0.638 (inactive),0.129 (inactive),0.165,-0.0116,0.17 (inactive),-0.461,-2.21,-4.21 (inactive),-0.16 (inactive),-0.035 (inactive)
[N-]=[N+]=NCc1ccccc1C[C@]1(C(=O)O)N=C(c2ccc(OCCCO)cc2)O[C@H]1c1ccccc1,0.922,-2.17 (inactive),0.111 (inactive),0.732 (inactive),0.755 (inactive),-0.923 (inactive),-0.168 (inactive),-0.429 (inactive),0.525,-0.0482,1.06 (inactive),0.228,-0.296,-5.85 (inactive),0.109 (inactive),0.0605 (inactive)
COCCOC(=O)N1C(=O)[C@@]2(c3ccccc31)[C@H](c1ccc(O)cc1)N1[C@H](c3ccccc3)[C@H](c3ccccc3)OC(=O)[C@H]1[C@@H]2C(=O)N1CCc2cc(OC)c(OC)cc2C1,0.129,0.0332 (inactive),0.612 (inactive),-0.888 (inactive),0.759 (inactive),-0.33 (inactive),0.919 (inactive),1.3 (inactive),0.471,-0.0841,1.46 (inactive),0.794,-1.27,-1.87 (inactive),0.043 (inactive),0.361 (inactive)
COCCOC(=O)N1C(=O)[C@@]2(c3cc(C#CCC(C(=O)OC)C(=O)OC)ccc31)[C@H](C(=O)N1CCN(c3ncccn3)CC1)[C@H]1C(=O)O[C@H](c3ccccc3)[C@H](c3ccccc3)N1[C@@H]2c1ccc(OCCO)cc1,1.36,0.539 (inactive),0.724 (inactive),-0.432 (inactive),3.48 (inactive),1.84 (inactive),0.272 (inactive),0.106 (inactive),1.32,0.0838,0.262 (inactive),0.698,-2.22,2.45 (inactive),-0.576 (inactive),-0.833 (inactive)
O=C1O[C@@H](c2ccccc2)[C@@H](c2ccccc2)N2[C@@H](c3ccc(OCCO)cc3)[C@]3(C(=O)Nc4ccccc43)[C@@H](C(=O)Nc3nc4ccccc4s3)[C@H]12,-0.489,0.0135 (inactive),-1.52 (inactive),-0.308 (inactive),3.18 (inactive),1.97 (inactive),-0.595 (inactive),0.29 (inactive),-1.55,0.148,0.615 (inactive),0.841,-0.161,2.18 (inactive),-0.469 (inactive),-0.781 (inactive)
COc1cc(C(O)C2C=CC3C(=O)N(c4ccccc4)C(=O)C3N2Nc2ccc(C#N)cc2)cc(OC)c1OC (stereo not given),-1.28,-2.44 (inactive),-1.62 (inactive),0.198 (inactive),1.36 (inactive),-0.343 (inactive),-0.914 (inactive),-0.386 (inactive),-0.919,0.0819,1.42 (inactive),0.906,0.162,-4.55 (inactive),0.859 (inactive),0.668 (inactive)
CCOC(=O)[C@H]1C/C=C/C[C@H](C(=O)OCC)C(=O)O[C@H]2[C@@H](OC)O[C@H](CO)[C@@H](OC(=O)Nc3ccc4c(c3)OCO4)[C@@H]2OC1=O,-4.19,0.273 (inactive),-6.98 (inactive),0.0446 (inactive),1.2 (inactive),1.06 (inactive),1.03 (inactive),1.53 (inactive),-6.84,-0.102,1.28 (inactive),0.832,-1.95,-2.27 (inactive),-0.18 (inactive),-0.0843 (inactive)
COc1ccc(C#Cc2ccc3c(c2)[C@]2(C(=O)N3)[C@H](C(=O)NC[C@H](O)c3ccccc3)[C@H]3C(=O)O[C@H](c4ccccc4)[C@H](c4ccccc4)N3[C@@H]2c2ccc(OCCO)cc2)cc1,-1.07,2.22 (inactive),-1.16 (inactive),-0.0157 (inactive),2.55 (inactive),2.97 (inactive),-0.34 (inactive),-0.151 (inactive),-1.47,-0.125,-0.0969 (inactive),0.715,-1.06,-0.878 (inactive),0.63 (inactive),0.886 (inactive)
